Measurements reported in PubChem BioAssay (NCATS).
Inconclusive results are not listed. Activity calls are given as the source filed them. Calls follow the shape of the dose curve; as a rule, active = well fitted cell-killing curve with a large enough effect; inconclusive = small, poorly fitted or top-dose-only effect, or effect the other way; inactive = flat fitted curve, though single readings scatter.

System: CASKI
Test: Primary qHTS to identify gynecologic anti-cancer compounds using libraries of approved drugs and bioactive compounds (AID 1345084); also: nearly all actives have a fitted effect of over 55% in size
Conditions: Gynecologic cancer cell panel viability, ATPlite luminescence, 48 h; series mostly up to 57.5 µM; activity change, negative = cytotoxicity: at the top concentration
Method in brief: (§1)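 Cells, 1,000 per well, plated 16 h, then exposed 48 h at 37 C to compounds. Viability by ATPlite luminescence after 15 min at room temperature.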
% is scaled to controls: 0 for no effect and ±100 for the full control effect; potency is read from the fitted curve at half-maximal effect.

SMILES	activity change, negative = cytotoxicity	Potency
C[C@@H]1O[C@@H](O[C@H]2[C@H](OC(=O)[C@]34CCC(C)(C)C[C@H]3C3=CCC5[C@@]6(C)C[C@H](O)[C@H](O[C@@H]7O[C@H](CO)[C@@H](O[C@H]8OC[C@](O)(CO)[C@H]8O)[C@H](O)[C@H]7O)[C@@](C)(CO)C6[C@H](O)C[C@@]5(C)[C@]3(C)C[C@H]4O)OC[C@H](O)[C@@H]2O)[C@H](O)[C@H](O)[C@H]1O[C@@H]1OC[C@@H](O)[C@H](O[C@@H]2OC[C@](O)(CO)[C@H]2O)[C@H]1O (stereo not given in full)	-0.0524% [at 6.55 µM] (inactive)	–
O=C(O)[C@H](Cc1ccc(Nc2nccc3ccncc23)cc1)NC1=C(Br)C(=O)C12CCCCC2	-0.626% (inactive)	–
CC(C)C(C(=O)N(C)C(C)C(N)=O)N(C)C(=O)C1CCCN1C(=O)/C=C/C=C/C(O)C(C)O (stereo not given)	-4.97% [at 25.3 µM] (inactive)	–
Nc1nc2c(c(=O)[nH]1)C[C@@H](CCc1ccc(C(=O)N[C@@H](CCC(=O)O)C(=O)O)cc1)CN2	–	282 nM (active)
CC1(O)CCCC2(C)C1CCC13CC(CO)C(CCC12)C3 (stereo not given)	-1.45% (inactive)	–
CC(=O)/C=C/[C@H]1[C@](C)(O)[C@@H](O)[C@H](OC(C)=O)C2C(C)(C)CCC[C@@]21C (stereo not given in full)	9.59% [at 38.5 µM] (inactive)	–
C=C(C(=O)OC)C1C(O)CC2(C)C(=O)CCC(O)(CO)C2C1O (stereo not given)	6.1% [at 38.5 µM] (inactive)	–

System: Es-2
Test: as above
Conditions: Gynecologic cancer cell panel viability, ATPlite luminescence, 48 h; series mostly up to 57.5 µM; activity change, negative = cytotoxicity: at the top concentration
Method in brief: as §1

SMILES	activity change, negative = cytotoxicity
COC(=O)CC(C)(O)CC(=O)OCc1ccc(O[C@@H]2O[C@H](CO)[C@@H](O)[C@H](O)[C@H]2O)cc1 (stereo not given in full)	0.514% [at 25.3 µM] (inactive)
CC[C@@H](O)C[C@@H]1C(C)=C[C@@H]2CCCC[C@@H]2[C@@]1(C)C(=O)O	2.65% (inactive)
C=C1CCC2C(C)(C(=O)O)CCCC2(C)C1CC/C(=C\CO)CO (stereo not given)	-18.2% [at 38.5 µM] (inactive)
Cc1oc2ccccc2c1CNC(=O)NCc1cccs1	16% (inactive)
CCC(C)C(=O)OC1CC(C)C=C2C=CC(C)C(CCC(O)CC(O)CC(=O)O)C21 (stereo not given)	-5.01% [at 25.3 µM] (inactive)
C[C@]12C=C[C@@]3(CCC4[C@](C)(CO)CCC[C@@]4(C)C3CC1)C2 (stereo not given in full)	8.76% (inactive)
CC(C)CC1NC(=O)C(C)NC(=O)C(CC(C)C)OC(=O)CCCNC1=O (stereo not given)	6.94% [at 38.5 µM] (inactive)
COC1/C=C/C(C)(O)C(SCC(N)C(=O)O)CC(=O)OC(C)C(C)CC/C=C/1C (stereo not given)	0.701% [at 25.3 µM] (inactive)
CC/C=C\CC1C(=O)C=CC1(CCCCCCCC(=O)O)OC(C)=O (stereo not given)	-7.42% [at 38.5 µM] (inactive)
CC1OC(OC2C(C)OC(OC3C(O)C(CO)OC(O[C@H]4CC[C@@]5(C)C(CC[C@]6(C)C5CC=C5C7[C@@H](C)[C@H](C)CC[C@]7(C(=O)O)CC[C@]56C(=O)O)C4(C)C)C3O)C(O)C2O)C(O)C(O)C1O (stereo not given in full)	1.92% [at 11.6 µM] (inactive)
C[C@@H]1O[C@@H](OC[C@H]2O[C@@H](OC(CCCCc3ccc(O)cc3)CCc3ccc(O)cc3)[C@H](O)[C@@H](O)[C@@H]2O)[C@H](O)[C@H](O)[C@H]1O (stereo not given in full)	-0.439% [at 25.3 µM] (inactive)
CC(c1ncncc1F)C(O)(Cn1cncn1)c1ccc(F)cc1F (stereo not given)	6.68% (inactive)
CC1(C=O)CC[C@]2(C(=O)O[C@@H]3O[C@H](CO)[C@@H](O)[C@H](O)[C@H]3O)CC[C@]3(C)C(=CCC4[C@@]5(C)C[C@H](O)[C@H](O[C@@H]6OC[C@@H](O)[C@H](O)[C@H]6O)[C@@](C)(CO)C5CC[C@]43C)C2C1 (stereo not given in full)	-7.22% [at 11.6 µM] (inactive)
O=C(O)/C=C/c1cc2c(cc1O[C@@H]1O[C@H](CO)[C@@H](O)[C@H](O)[C@H]1O)OCO2	1.03% [at 38.5 µM] (inactive)
CC(C)O[C@@H]1O[C@H](CO)[C@@H](O)[C@H](O)[C@H]1O	3.59% (inactive)
CC1=C2C3OC(=O)C(C)C3(O)CCC2(C)CCC1O (stereo not given)	-0.434% (inactive)
COC(=O)CC1CC(c2ccc(O)cc2)=NO1 (stereo not given)	-8.83% (inactive)
CC(=O)C12OC(C)(C)OC1CC1C3CCC4=CC(=O)C=CC4(C)C3(F)C(O)CC12C (stereo not given)	7.38% (inactive)
C[C@H]1O[C@@H](O[C@H]2CC[C@@]3(C)C(CC[C@]4(C)C3CC=C3C5CC(C)(C)CC[C@]5(C(=O)O)CC[C@]34C(=O)O)C2(C)C)[C@H](O)[C@@H](O)[C@@H]1O (stereo not given in full)	7% [at 25.3 µM] (inactive)
C=C1CCC2C(C)(C(=O)OC)CCCC2(C)C1CCC(C)CC(=O)O (stereo not given)	-2.03% [at 38.5 µM] (inactive)
COc1ccccc1Oc1ccc(N(Cc2cccnc2)S(=O)(=O)CC(F)(F)F)cc1	-0.485% (inactive)
COc1ccc(Cl)c(Nc2nc3ccccc3nc2NS(=O)(=O)c2cccc(NC(=O)C(C)(C)N)c2)c1	-4.78% (inactive)
COC(=O)C1=CO[C@@H](O[C@@H]2O[C@H](CO)[C@@H](O)[C@H](O)[C@H]2O)[C@H]2[C@@H]1C=C[C@@]21C=C([C@H](C)O)C(=O)O1	3.79% [at 25.3 µM] (inactive)
